Measurements from PubChem BioAssay (NCATS).
Results filed as inconclusive are left out. Entries that show only a call come without a potency. Activity calls are given as the source filed them. Calls follow the shape of the full dose curve.

Molecular target: Estrogen receptor (Homo sapiens) (UniProt P03372)
Assay: qHTS assay for small molecule agonists of estrogen receptor alpha signaling (AID 588514); also: nearly all actives have a fitted effect of over 70% in size
Settings: ER-alpha-UAS-bla HEK293, beta-lactamase ratio, 18 h; series mostly up to 76.8 µM
From the text: NIH Chemical Genomics Center [NCGC]
U.S. Environmental Protection Agency [EPA]
National Institutes of Environmental Health Sciences [NIEHS]
National Toxicology Program [NTP]
Estrogen receptor alpha (ER-alpha) is an important member of nuclear hormone receptors. ER-alpha plays important role in breast cancer as well as in other women's health issues. The majority of breast cancers is estrogen receptor (ER) positive and depends on estrogen for growth. There is also growing concern for some of environmental chemicals which may contribute the increasing the incidence of breast cancer. Therefore, it is important to understand the effect of environmental chemicals in ER-alpha signaling pathway.
NCGC Assay Protocol Summary
Using a beta-lactamase reporter-gene under control of the ER response element, a cell-based assay [ER-alpha-UAS-bla GripTiteTM cell-Based Assay from Invitrogen] was used to measure ER-alpha signaling pathway in agonist mode. ER-alpha-UAS-bla-GripTite HEK 293 cells were used with assay medium containing 2% charcoal/dextran treated FBS, 0.1 mM NEAA and 1 mM sodium pyruvate. Cells were cultured in this assay medium overnight in the flasks before the assay. The assay was performed in clear bottom black Greiner 1536-well plates. 17-beta-estradiol was used as a positive control in the screen. Library compounds were measured for their ability to either stimulate the reporter gene activity. Compounds were screened in a titration series in 1536-well format. […] Data was normalized relative to 17-beta-estradiol control (20 nM, 100%), and DMSO only wells (basal, 0%). Concentration-response titration points for each compound were fitted to the Hill equation yielding concentrations of half-maximal stimulation (EC50) and maximal response (efficacy) values.
qHTS protocol for ER-alpha beta-lactamase assay in agonist mode
[Step] [Parameter] [Value] [Description]
1. Reagent; 6 uL; 5000 cells/well
2. Incubation; 37 C for 4 hrs
4. Controls (17-beta-estradiol); 23 nL
- Dose response, start 1uM, 1:3 dilutions with duplicates
- Two columns with 20 and 0.5 nM (final) concentration.
5. Incubation; 37 C for 18 hrs
6. Detection reagent; 1 uL of CCF4-dye
7. Incubation; RT for 2 hrs
8. Detection; Fluorescence; Envision plate reader or Acumen plate reader

Chain of Estrogen receptor (Homo sapiens) (P03372 whole entry, looked up): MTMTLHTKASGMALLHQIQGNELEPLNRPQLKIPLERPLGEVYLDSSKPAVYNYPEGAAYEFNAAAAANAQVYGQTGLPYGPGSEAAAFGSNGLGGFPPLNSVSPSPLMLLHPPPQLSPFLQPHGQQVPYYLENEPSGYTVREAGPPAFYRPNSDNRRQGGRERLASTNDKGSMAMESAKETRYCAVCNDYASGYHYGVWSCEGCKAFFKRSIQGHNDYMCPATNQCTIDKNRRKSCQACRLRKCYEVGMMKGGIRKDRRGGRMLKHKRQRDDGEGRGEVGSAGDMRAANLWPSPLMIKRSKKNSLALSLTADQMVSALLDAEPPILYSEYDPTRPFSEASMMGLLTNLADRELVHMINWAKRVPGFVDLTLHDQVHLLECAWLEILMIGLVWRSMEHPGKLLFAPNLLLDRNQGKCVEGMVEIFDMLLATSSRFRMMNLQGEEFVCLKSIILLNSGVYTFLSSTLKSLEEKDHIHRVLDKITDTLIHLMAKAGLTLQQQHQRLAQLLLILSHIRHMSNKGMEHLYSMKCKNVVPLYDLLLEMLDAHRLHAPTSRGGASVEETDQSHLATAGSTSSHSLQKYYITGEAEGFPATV

Structure (SMILES) | Potency
COc1cc(OC)nc(NC(=O)NS(=O)(=O)c2ncccc2C(F)(F)F)n1 | inactive
COC(=O)c1ccccc1CS(=O)(=O)NC(=O)Nc1nc(OC)cc(OC)n1 | inactive
C=CC1(C)OC(=O)N(c2cc(Cl)cc(Cl)c2)C1=O (stereo not given) | inactive
Nc1ccc([N+](=O)[O-])cc1Cl | inactive
Clc1ccccc1-c1nnc(-c2ccccc2Cl)nn1 | inactive
O=C1NCCN1Cc1ccc(Cl)nc1 | inactive
Cc1cc(Cl)ccc1O[C@H](C)C(=O)O | inactive
O=S(=O)(c1ccc(O)cc1)c1ccc(O)cc1 | 14.1 µM (active)
CC1=C(C(=O)Nc2ccccc2)S(=O)(=O)CCO1 | inactive
CCOc1ccc(C(C)(C)COCc2cccc(Oc3ccccc3)c2)cc1 | inactive
C=CCC1=C(C)[C@@H](OC(=O)[C@@H]2[C@@H](C=C(C)C)C2(C)C)CC1=O | inactive
Cc1ccccc1C(=O)Nc1cccc(OC(C)C)c1 | inactive
FC(F)(F)c1ccc(OCCCOc2c(Cl)cc(OCC=C(Cl)Cl)cc2Cl)nc1 | inactive
Clc1ccc(C(Cl)(Cl)Cl)cc1 | inactive
ClC1=C(Cl)C2(Cl)C3C4OC4C(Cl)C3C1(Cl)C2(Cl)Cl (stereo not given) | inactive
CC(C)(C)[C@@H](O)/C(=C\c1ccc(Cl)cc1Cl)n1cncn1 | inactive
CCCC1COC(Cn2cncn2)(c2ccc(Cl)cc2Cl)O1 (stereo not given) | inactive
CC(Oc1cc(Cl)c(Cl)cc1Cl)C(=O)O (stereo not given) | inactive
CCNc1nc(NC(C)(C)C)nc(SC)n1 | inactive
CC(C)(c1ccccc1)c1cc(-n2nc3ccccc3n2)c(O)c(C(C)(C)c2ccccc2)c1 | inactive

Structure (SMILES) | Potency
COP(=O)(OC)O/C(C)=C/C(=O)N(C)C | inactive
CC(C)C1(C)N=C(c2ncccc2C(=O)O)NC1=O (stereo not given) | inactive
C/C(=N\NC(=O)Nc1cc(F)cc(F)c1)c1ncccc1C(=O)O | inactive
COP(=O)(OC)Oc1ccc([N+](=O)[O-])cc1 | inactive
CCOP(=S)(OCC)SCSP(=S)(OCC)OCC | inactive
CC(C)C1(C)N=C(c2nc3ccccc3cc2C(=O)O)NC1=O (stereo not given) | inactive
O=S(=O)(c1ccc(Cl)cc1)c1cc(Cl)c(Cl)cc1Cl | inactive
CC(C)OC(=O)C(O)(c1ccc(Br)cc1)c1ccc(Br)cc1 | inactive
O=C(NC(=O)c1c(F)cccc1F)Nc1cc(Cl)c(OC(F)(F)C(F)F)c(Cl)c1 | inactive
COc1nc(C)nc(NC(=O)NS(=O)(=O)c2ccccc2Cl)n1 | inactive
C=CC(=O)OCCCCCC(C)C | inactive
FC(F)(F)c1ccc(Cl)cc1 | inactive
O=S1OC[C@@H]2[C@H](CO1)[C@@]1(Cl)C(Cl)=C(Cl)[C@]2(Cl)C1(Cl)Cl (stereo not given in full) | inactive
Cc1cnc(C2=NC(C)(C(C)C)C(=O)N2)c(C(=O)O)c1 (stereo not given) | inactive
CC(C)C(=O)OCC(C)(C)C(OC(=O)C(C)C)C(C)C (stereo not given) | inactive
CN/C(=N\[N+](=O)[O-])NCc1cnc(Cl)s1 | inactive
Cc1c(F)c(F)c(COC(=O)C2C(/C=C(\Cl)C(F)(F)F)C2(C)C)c(F)c1F (stereo not given) | inactive
O=Nc1ccc(Nc2ccccc2)cc1 | 5.01 µM (active)
O=[As](O)(O)O | inactive
CCOC1Oc2ccc(OS(C)(=O)=O)cc2C1(C)C (stereo not given) | inactive
